ssDAF-12 act = S. stercoralis DAF-12 nuclear receptor activators, primary screen, cell-based, luminescence, HEK293, GRIP1 co-expression, lit1-tk-luc; Nuclear hormone receptor DAF-12 (Strongyloides stercoralis); HEK293 ssDAF-12/GRIP1 lit1-tk-luc reporter; % of 3 µM dafachronic acid response; activation, % at 6.8 µM; 1% of 370,000 active;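 active means activation above the mean over all tested compounds plus 3 SD, cut at about 0.9% in these data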;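 further: 0% = DMSO-only wells and 100% = 3 µM delta7-dafachronic acid wells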
hcDAF12 agonist = H. contortus DAF-12 nuclear receptor activators, primary screen, cell-based, luminescence, HEK293, lit1-tk-luc reporter. 1.4% of 370,000 active. AID 652067, 2013. activation, % at 6.8 µM. HEK293 hcDAF-12 lit1-tk-luc reporter; 0% DMSO, 100% Δ7-dafachronic acid;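 active means activation above the mean of all tested compounds plus 3 SD, cut at about 5.5% in these data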;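 further: 100% = response to 3 µM Δ7-dafachronic acid high control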
DAX1 inh-1 = DAX1 (NR0B1) inhibitors on StAR promoter, primary screen, cell-based, luminescence, SF-1 (NR5A1), full-length DAX-1 | AID 652010, 2013 | HEK293T StAR-luciferase reporter, SF-1/DAX-1 repression relief | 1.1% of 370,000 active | inhibition, % at 6.8 µM;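 active means inhibition above the mean over all tested compounds plus 3 SD, cut at about 3.6% in these data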;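 further: 0% = DAX-1 cells with DMSO and 100% = cells lacking DAX-1 with DMSO; higher inhibition means more luminescence from relief of DAX-1 repression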
hgDAF-12 ag = H. glycines DAF-12 receptor agonists, primary screen, cell-based, luminescence, HEK293, GAL4 fusion, UAS-luciferase. Nuclear hormone receptor DAF-12 (Heterodera glycines), GAL4 fusion. HEK293 GAL4-hgDAF12 UAS-luciferase reporter, agonist luminescence; normalized to butyrate control. activation, % at 6.8 µM. 1.8% of 370,000 active. AID 687014, 2013;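 active means activation above a cutoff set at the mean of all screened compounds plus 3 SD, cut at about 10% in these data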;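 further: 0% = DMSO wells and 100% = sodium butyrate wells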
DAX1 inh-2 = DAX1 (NR0B1) inhibitors, primary screen, cell-based, HEK293, Gal4-DAX1, luciferase luminescence. HEK293 Gal4-DAX1 luciferase reporter. inhibition, % at 6.75 µM. 0.99% of 340,000 active. AID 504766, 2011;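 active means inhibition above the mean over all tested compounds plus 3 SD, cut at about 4.2% in these data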;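 further: 0% = DAX1-transfected cells with DMSO and 100% = empty-vector control cells with DMSO; inhibition shows as a rise in luminescence from relieved DAX1 repression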
Target sequence (P51843 207-470 limits assumed): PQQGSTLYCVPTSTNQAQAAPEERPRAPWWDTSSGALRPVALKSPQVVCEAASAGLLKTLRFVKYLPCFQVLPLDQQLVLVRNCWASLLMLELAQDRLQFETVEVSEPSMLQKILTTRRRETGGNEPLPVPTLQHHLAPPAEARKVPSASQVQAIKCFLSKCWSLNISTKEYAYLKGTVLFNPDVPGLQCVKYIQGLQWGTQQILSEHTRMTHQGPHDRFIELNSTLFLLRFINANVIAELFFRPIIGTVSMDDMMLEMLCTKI
Active calls of the source: *; . = not tested or not shown. Compounds with a hit are over-represented: about 4.1% of the library has one in this group of screens.

SMILES	ssDAF-12 act	hcDAF12 agonist	DAX1 inh-1	hgDAF-12 ag	DAX1 inh-2
Cc1ccc(CSc2nnc(-c3cccs3)o2)cc1C	-1.3	0.9	1.1	5.2	.
Cc1cc(NCc2ccccc2)n2ncc(-c3ccccc3)c2n1	0.9*	4.0	4.1*	9.2	1.7
C/C(=N/NC(=O)c1ccoc1C)C12CC3CC(CC(C3)C1)C2	0.7	4.5	2.7	12.5*	1.2
Cc1cc(C)nc(N/N=C/c2c[nH]c3ccccc23)n1	0.7	4.5	0.0	0.3	0.6
CC(C)Oc1ccc2c(=O)c(-c3ccccc3)coc2c1	-0.1	2.7	8.3*	13.9*	1.3
COc1ccc(S[C@]2(C(=O)N3CCCC3)CC(=O)N(C(=O)CCc3ccccc3)[C@@H]2c2ccc(OC)cc2)cc1	-1.1	-2.4	-1.9	1.3	.
COc1ccccc1Oc1nc2ccccn2c(=O)c1/C=C(\C#N)C(=O)Nc1c(C)n(C)n(-c2ccccc2)c1=O	-0.5	2.0	0.2	-0.4	4.8*
O=C(Nc1ccc2c(c1)OCCO2)c1cccc(Cl)c1Cl	0.3	3.6	2.1	12.2*	3.5
Cc1ccc(C(=O)/C=C2\NCCNC2=O)cc1	0.0	3.4	3.8*	12.9*	1.7
CCc1nnc(NC(=O)c2ccc3c(=O)n4c(nc3c2)CCC4)s1	-0.8	0.9	4.4*	4.5	4.2*
COC(=O)c1ccccc1NC(=O)Nc1cc(C(C)(C)C)on1	-0.3	0.2	2.9	4.9	1.3
N#C/C(=C/c1ccc(Br)s1)C(=O)NCCc1c[nH]c2ccccc12	0.2	6.0*	-0.4	-1.5	0.0
Cc1cc(C)c(C(=O)CN2C(=O)NC3(CCCCC3)C2=O)cc1C	-0.8	6.2*	0.9	0.9	-0.5
S=c1[nH]nc(-c2ccncc2)n1/N=C/C(Cl)=C\c1ccccc1	-1.4	1.4	1.4	12.1*	-0.1
CCOC(=O)N1CCC(N2CC34C=CC(O3)C(C(=O)O)C4C2=O)CC1 (stereo unspecified)	-0.8	-2.0	0.2	-0.7	4.3*
CCc1cccc(NC(=O)CCc2nc(-c3cccs3)no2)c1	-1.8	-1.3	-1.0	0.0	-0.2
COc1ccccc1C(=O)Nc1ccc(N2CCN(C(C)=O)CC2)cc1	-1.8	-1.4	0.1	-0.4	-0.5
Cc1ccc2nc(-c3ccc(Cl)cc3)c(Cc3ccsc3)n2c1	0.8	2.0	3.1	12.8*	.
C=CCN1[C@H](C)COc2cc(N3CCSCC3)ccc2S1(=O)=O	-1.9	-1.7	-1.1	0.2	.
O=C(NC(=S)N(CCO)Cc1ccccc1)c1ccc(S(=O)(=O)N2CCCC2)cc1	2.0*	-0.1	-0.3	3.2	0.5
COc1ccc(CNC(=O)C2CC(c3ccccc3[N+](=O)[O-])=NO2)cc1 (stereo unspecified)	-0.9	0.9	0.0	1.8	1.8
COC(=O)N/N=C/c1c[nH]c2ccccc12	0.7	5.5	0.2	5.4	-0.1
CCC(CC)C(=O)N(C)c1c(C)nc2c(OCc3ccc(Cl)cc3)cccn12	-1.3	-2.0	-1.1	4.8	.
CC(=O)c1ccc(N2CCN(C(=O)[C@H](C)NC(=O)c3ccccc3Cl)CC2)cc1	-0.7	-0.7	0.8	-0.5	6.0*
CCN(CC)c1ccc(/C=N/NC(=O)c2c[nH]c3ccccc23)cc1	-1.1	5.9*	-0.8	5.3	-0.7
SMILES	ssDAF-12 act	hcDAF12 agonist	DAX1 inh-1	hgDAF-12 ag	DAX1 inh-2
Cc1ccc(O)c(NC(=S)NC(=O)/C=C/c2ccco2)c1	-0.2	3.6	-1.4	11.5*	0.1
COc1ccc(Oc2nc(-c3cccnc3)nc3ccccc23)cc1	-0.4	-0.5	-0.4	1.1	0.1
O=C(N[C@H](Cc1ccccc1)C(=O)NCCCN1CCCC1=O)[C@H]1O[C@@H](n2ccc(=O)[nH]c2=O)[C@H](O)[C@@H]1O	-0.7	-0.6	1.0	-0.7	.
c1ccc(Oc2ccccn2)cc1	-1.1	0.9	0.6	-2.3	-1.5
COc1ccc(OCC(=O)NCC(c2cccs2)N2CCOCC2)cc1 (stereo unspecified)	-1.0	1.6	1.7	-4.0	-0.6
c1ccc(-c2csc(Nc3cccnc3)n2)nc1	-0.6	-0.1	1.4	6.6	0.3
Cc1cc(NC(=O)CSc2nnc(C)n2-c2ccccc2)no1	-2.0	0.6	0.8	-0.5	-0.5
CCN1CCN(c2nnc(-c3ccccc3)c3ccccc23)CC1	-1.3	1.4	0.1	-0.8	-2.1
CCCCC[C@@H](C)N1C[C@@H](COCc2ccccc2)Oc2cc(N3CC[C@H](N(C)C)C3)ccc2S1(=O)=O	-1.1	0.1	4.1*	0.7	.
O=C(Cc1c[nH]c2ccccc12)Nc1ccc(Nc2ccncc2)cc1	0.3	6.0*	0.1	-1.8	.
COC(=O)C1=C(C)N(C)C(=NCc2cccc(C(F)(F)F)c2)NC1c1cccc(F)c1 (stereo unspecified)	-0.7	-1.2	-1.1	1.3	.
COc1ccc(C(=O)C=Cc2cccs2)c(O)c1	-1.1	2.5	3.3	11.0*	-0.4
Cc1cc(C(C)(C)C)ccc1Oc1cccc2c1S(=O)(=O)N(C1CCCC1)CC(COCc1ccccc1)O2 (stereo unspecified)	0.0	-0.3	3.6*	3.2	1.2
Oc1ccccc1-c1nnc(SCCN2CCOCC2)n1Cc1ccccc1	1.1*	6.9*	0.4	0.1	0.1
O=C(CSc1ccc([N+](=O)[O-])cn1)Nc1ccc2c(c1)OCO2	-1.1	1.1	0.7	3.9	0.0
Cc1ccccc1Cn1cc(COC(=O)NCCc2c[nH]c3ccccc23)nn1	-0.6	-2.0	-0.6	-1.4	.
CCN1CCN(c2nc3c(C)cccn3c(=O)c2/C=C(\C#N)S(=O)(=O)c2ccccc2)CC1	-0.6	0.3	0.0	3.0	0.3
COc1ccccc1CCn1cnc(-c2ccccc2OC)c1CC(C)C	-1.8	-2.6	-0.2	-2.0	.
O=C(C1CCN(c2cncnc2)CC1)N1CCOCC1	-0.5	-0.4	-1.0	2.7	.
CC(C)c1ccc(/C=C2\SC(=O)N(CC(=O)NC3CCS(=O)(=O)C3)C2=O)cc1 (stereo unspecified)	-1.2	2.0	2.9	10.9*	0.0
O=C1CC(c2ccc3c(c2)OCO3)Sc2nc3ccccc3n21 (stereo unspecified)	-1.8	-1.6	-0.4	-3.9	0.1

High-throughput results as filed in PubChem BioAssay.
